Inconclusive results are not listed. Calls of active or inactive are those of the source. Rule for the calls, unless noted: active = hit-call score of the fitted dose curve at least 0.9, where 1 is the maximum; inactive = score below 0.9.
How the values were obtained:
[1] = target: Bile acid receptor (Homo sapiens) (UniProt Q96RI1); assay: ATG_FXR_TRANS: Attagene TRANS-FACTORIAL HepG2 Assay for Farnesoid X Receptor (FXR) (AID 2282979; active = hit-call score of the fitted dose curve at least 0.9, where 1 is the maximum;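 note: hits raise reporter mRNA above DMSO so AC50 marks FXR activation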); settings: HepG2 Attagene TRANS FXR-GAL4 reporter transcription
Method in brief: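 Read-out: fluorescent reporter transcripts quantified by capillary electrophoresis after RT-PCR of total RNA. Source cells were HepG2 transiently carrying chimeric NR-GAL4 plus GAL4-UAS reporter units, dosed 24 h. Activity fitted upward relative to DMSO baseline.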

[2] = target: Oxysterols receptor LXR-beta (Homo sapiens) (UniProt P55055); assay: ATG_LXRb_TRANS: Attagene TRANS-FACTORIAL HepG2 Assay for human Liver X Receptor beta (LXRb) (AID 2282981; active = hit-call score of the fitted dose curve at least 0.9, where 1 is the maximum); settings: HepG2 Attagene TRANS GAL4-LXRb reporter, mRNA
Oxysterols receptor LXR-beta (Homo sapiens), sequence (P55055 whole entry, looked up, the tested form may be a part): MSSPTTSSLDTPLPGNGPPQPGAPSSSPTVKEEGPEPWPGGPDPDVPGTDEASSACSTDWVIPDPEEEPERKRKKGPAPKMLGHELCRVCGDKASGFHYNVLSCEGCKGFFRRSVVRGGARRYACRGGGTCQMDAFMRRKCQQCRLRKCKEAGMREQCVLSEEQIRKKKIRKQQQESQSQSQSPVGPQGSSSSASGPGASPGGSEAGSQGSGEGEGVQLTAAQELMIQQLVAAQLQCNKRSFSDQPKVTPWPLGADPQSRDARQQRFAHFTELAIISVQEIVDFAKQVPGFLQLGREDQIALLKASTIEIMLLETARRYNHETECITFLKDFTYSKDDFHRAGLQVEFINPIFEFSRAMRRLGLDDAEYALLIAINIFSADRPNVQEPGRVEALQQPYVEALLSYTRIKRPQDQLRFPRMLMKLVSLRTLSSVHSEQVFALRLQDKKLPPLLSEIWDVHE
Method in brief: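 Gain-of-signal mRNA reporter endpoint, DMSO as negative control. Transiently transfected HepG2 cells carrying the NR-Gal4 chimera and GAL4-UAS reporter units were treated 24 h; transcripts quantified by RT-PCR and capillary electrophoresis fluorescence.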

[3] = ATG_M_06_TRANS: Attagene TRANS-FACTORIAL HepG2 Assay for M06 Transcription Factor (Internal Marker) (AID 2282983; active = hit-call score of the fitted dose curve at least 0.9, where 1 is the maximum); settings: HepG2 Attagene TRANS M06 internal marker reporter
Method in brief: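 After a 24 h chemical treatment of transfected HepG2, RNA underwent DNase I treatment, reverse transcription and reporter-specific PCR; labelled, HpaI-digested products were sized by capillary electrophoresis. Signal increase relative to DMSO defined activity.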

[4] = ATG_M_32_TRANS: Attagene TRANS-FACTORIAL HepG2 Assay for M32 Transcription Factor (Internal Marker) (AID 2282984; active = hit-call score of the fitted dose curve at least 0.9, where 1 is the maximum;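 note: transcript level of a background control reporter unit measured by RT-PCR and capillary electrophoresis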); settings: HepG2 Attagene TRANS M32 internal marker reporter
Method in brief: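 Capillary electrophoresis of 6-FAM-labelled reporter fragments gives the signal; data fitted for gain over DMSO negative control. Source: HepG2 cells bearing transient multiple reporter transcription units, 24 h exposure.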

[5] = target: Nuclear receptor subfamily 4 group A member 2 (Homo sapiens) (UniProt P43354); assay: ATG_NURR1_TRANS: Attagene TRANS-FACTORIAL HepG2 Assay for human Nuclear Receptor Related Protein 1 (NURR1) (AID 2282985; active = hit-call score of the fitted dose curve at least 0.9, where 1 is the maximum); settings: HepG2 Attagene TRANS reporter, mRNA readout
Nuclear receptor subfamily 4 group A member 2 (Homo sapiens), sequence (P43354 whole entry, looked up): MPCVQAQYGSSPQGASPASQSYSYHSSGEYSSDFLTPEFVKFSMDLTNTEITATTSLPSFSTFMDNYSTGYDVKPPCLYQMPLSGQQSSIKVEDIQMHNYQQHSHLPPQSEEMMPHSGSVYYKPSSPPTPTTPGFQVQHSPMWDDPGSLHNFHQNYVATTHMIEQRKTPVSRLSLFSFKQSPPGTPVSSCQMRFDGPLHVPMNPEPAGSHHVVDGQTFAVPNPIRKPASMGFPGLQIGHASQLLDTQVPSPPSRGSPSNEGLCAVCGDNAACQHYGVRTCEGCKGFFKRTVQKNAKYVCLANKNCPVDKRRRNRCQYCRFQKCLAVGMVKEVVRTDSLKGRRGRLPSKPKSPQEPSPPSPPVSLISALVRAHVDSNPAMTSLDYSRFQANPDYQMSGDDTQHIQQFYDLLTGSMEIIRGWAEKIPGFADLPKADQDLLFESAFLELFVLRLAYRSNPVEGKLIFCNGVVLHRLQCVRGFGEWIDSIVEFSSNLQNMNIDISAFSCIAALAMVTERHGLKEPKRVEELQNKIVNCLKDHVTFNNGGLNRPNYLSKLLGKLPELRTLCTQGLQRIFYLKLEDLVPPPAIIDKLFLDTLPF
Method in brief: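 HepG2 / transient MRTU transfection / 24 h compound exposure / RT-PCR + CE fluorescence of reporter mRNA / gain-of-signal vs DMSO.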

[6] = target: Transcriptional activator Myb (Homo sapiens) (UniProt P10242); assay: ATG_Myb_CIS: Attagene CIS-FACTORIAL HepG2 Assay for human Myeloblastosis (Myb) Proto-Oncogene Transcription Factor (AID 2282986); settings: HepG2 Attagene CIS-FACTORIAL Myb reporter transcription; actives raise or lower the signal
Transcriptional activator Myb (Homo sapiens), sequence (P10242 whole entry, looked up): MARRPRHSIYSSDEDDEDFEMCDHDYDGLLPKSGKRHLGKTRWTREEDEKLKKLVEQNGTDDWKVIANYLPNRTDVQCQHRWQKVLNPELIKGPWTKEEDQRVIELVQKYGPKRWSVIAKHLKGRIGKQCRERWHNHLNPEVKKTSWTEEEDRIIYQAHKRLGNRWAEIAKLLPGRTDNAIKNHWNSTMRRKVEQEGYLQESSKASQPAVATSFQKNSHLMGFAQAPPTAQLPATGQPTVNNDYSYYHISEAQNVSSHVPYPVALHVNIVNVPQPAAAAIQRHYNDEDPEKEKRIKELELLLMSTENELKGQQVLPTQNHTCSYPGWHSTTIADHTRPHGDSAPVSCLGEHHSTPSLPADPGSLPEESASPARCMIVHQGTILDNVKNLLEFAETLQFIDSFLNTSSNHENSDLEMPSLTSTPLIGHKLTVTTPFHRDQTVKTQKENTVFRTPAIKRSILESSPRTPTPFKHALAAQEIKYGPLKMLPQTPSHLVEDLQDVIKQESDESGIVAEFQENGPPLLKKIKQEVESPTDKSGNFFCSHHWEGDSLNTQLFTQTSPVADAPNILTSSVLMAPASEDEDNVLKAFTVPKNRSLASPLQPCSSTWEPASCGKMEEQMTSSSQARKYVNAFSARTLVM
Method in brief: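 Using HepG2 liver cells bearing transiently transfected cis-promoter reporter constructs, the assay measures induction or loss of reporter mRNA after 24 hours of dosing. Detection used fluorescently labeled RT-PCR products separated by capillary electrophoresis.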

[7] = target: Nuclear respiratory factor 1 (Homo sapiens) (UniProt Q16656); assay: ATG_NRF1_CIS: Attagene CIS-FACTORIAL HepG2 Assay for human Nuclear Respiratory Factor 1 (NRF1) Orphan Gene (AID 2282987); settings: HepG2 NRF1 cis-element reporter, Attagene multiplex; actives raise or lower the signal
Nuclear respiratory factor 1 (Homo sapiens), sequence (Q16656 whole entry, looked up): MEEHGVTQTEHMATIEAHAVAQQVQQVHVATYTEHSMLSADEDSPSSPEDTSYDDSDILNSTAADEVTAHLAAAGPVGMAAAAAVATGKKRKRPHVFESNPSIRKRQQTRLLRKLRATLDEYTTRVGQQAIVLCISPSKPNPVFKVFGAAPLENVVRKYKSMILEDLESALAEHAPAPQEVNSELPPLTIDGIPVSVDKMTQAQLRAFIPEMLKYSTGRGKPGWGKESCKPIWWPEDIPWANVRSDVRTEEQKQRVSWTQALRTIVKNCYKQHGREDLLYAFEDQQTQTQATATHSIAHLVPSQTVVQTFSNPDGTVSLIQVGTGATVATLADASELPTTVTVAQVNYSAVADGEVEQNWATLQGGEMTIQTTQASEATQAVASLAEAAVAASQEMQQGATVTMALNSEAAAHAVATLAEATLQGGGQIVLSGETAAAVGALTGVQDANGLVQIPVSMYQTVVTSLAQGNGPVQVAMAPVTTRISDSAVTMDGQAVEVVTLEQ
Method in brief: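 Reporter mRNA induction or loss in HepG2 cells after 24 h dosing; cis-regulated reporter constructs report endogenous transcription-factor activity. Quantified by RT-PCR/capillary electrophoresis fluorescence, DMSO-referenced.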

[8] = ATG_NFI_CIS: Attagene CIS-FACTORIAL HepG2 Assay for human Nuclear Factor I (NFI) (AID 2282989); settings: HepG2 cis-regulatory reporter, NFI response element transcription; actives raise or lower the signal
Method in brief: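 Multiplexed cis-reporter system in human HepG2 cells reports native TF activity as reporter mRNA induction 24 h post-dose. Fragments labelled with 6-FAM, HpaI-digested and resolved by capillary electrophoresis; activity fitted both directions versus DMSO.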

[9] = target: Myc proto-oncogene protein (Homo sapiens) (UniProt P01106); assay: ATG_Myc_CIS: Attagene CIS-FACTORIAL HepG2 Assay for human Myelocytomatosis (Myc) Proto-Oncogene Transcription Factor (AID 2282990); settings: HepG2, Attagene cis-reporter transcription factor activity; actives raise or lower the signal
Myc proto-oncogene protein (Homo sapiens), sequence (P01106 whole entry, looked up): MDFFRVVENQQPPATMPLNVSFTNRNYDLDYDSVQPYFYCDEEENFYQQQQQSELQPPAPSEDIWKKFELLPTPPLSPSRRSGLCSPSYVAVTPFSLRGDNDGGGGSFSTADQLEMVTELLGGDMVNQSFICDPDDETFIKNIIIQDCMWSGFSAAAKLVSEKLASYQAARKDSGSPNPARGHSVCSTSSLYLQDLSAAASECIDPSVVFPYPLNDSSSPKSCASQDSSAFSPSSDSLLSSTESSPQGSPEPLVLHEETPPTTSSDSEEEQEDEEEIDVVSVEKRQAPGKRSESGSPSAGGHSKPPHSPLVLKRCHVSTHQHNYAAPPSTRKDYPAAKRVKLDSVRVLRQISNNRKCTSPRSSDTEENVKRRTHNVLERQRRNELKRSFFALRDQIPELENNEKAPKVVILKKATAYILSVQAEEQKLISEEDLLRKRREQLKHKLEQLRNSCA
Method in brief: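 Transiently transfected HepG2 cells bearing cis-promoter reporter units for endogenous transcription factors; 24 h exposure. Reporter mRNA measured by RT-PCR, 6-FAM primer extension, HpaI cut and capillary electrophoresis; bidirectional fit relative to DMSO.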

[10] = ATG_NF_kB_CIS: Attagene CIS-FACTORIAL HepG2 Assay for human Nuclear Factor Kappa B (NF-kB) (AID 2282991); settings: HepG2 Attagene cis-factorial NF-kB reporter mRNA; actives raise or lower the signal
Method in brief: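 DMSO served as negative control and baseline for bidirectional curve fitting. Transiently transfected HepG2 cells were dosed for 24 h, then reporter transcripts were measured by RT-PCR with capillary electrophoresis detection.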

[11] = ATG_NRF2_ARE_CIS: Attagene CIS-FACTORIAL HepG2 Assay for human Nuclear Factor Erythroid 2 Related Factor 2 (NFR2) response to Antioxidant Response Elements (ARE) (AID 2282992); settings: HepG2 Attagene ARE/NRF2 reporter, transcription factor activity; actives raise or lower the signal;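 for AC50: reporter mRNA level measured by RT-PCR and capillary electrophoresis fluorescence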
Method in brief: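 HepG2 cells transiently transfected with multiplexed cis-regulated reporter transcription units measure endogenous transcription factor activity. Reporter mRNA at 24 h is quantified by RT-PCR, fluorescent labelling and capillary electrophoresis, with bidirectional fitting relative to DMSO.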

[12] = ATG_Oct_MLP_CIS: Attagene CIS-FACTORIAL HepG2 Assay for human Octamer-Binding Transcription Factor (Oct) (AID 2282993); settings: HepG2 Attagene cis-factorial Oct reporter, mRNA; actives raise or lower the signal
Method in brief: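 After 24 h compound exposure, transfected HepG2 cells were lysed for total RNA; reporter-specific cDNA was PCR-amplified, fluorescently labelled and sized by capillary electrophoresis. Bidirectional curve fitting used DMSO as baseline.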

[13] = target: Cellular tumor antigen p53 (Homo sapiens) (UniProt P04637); assay: ATG_p53_CIS: Attagene CIS-FACTORIAL HepG2 Assay for human p53 Transcription Factor (AID 2282994); settings: HepG2 p53 cis-element reporter, Attagene mRNA; actives raise or lower the signal
Cellular tumor antigen p53 (Homo sapiens), sequence (P04637 whole entry, looked up): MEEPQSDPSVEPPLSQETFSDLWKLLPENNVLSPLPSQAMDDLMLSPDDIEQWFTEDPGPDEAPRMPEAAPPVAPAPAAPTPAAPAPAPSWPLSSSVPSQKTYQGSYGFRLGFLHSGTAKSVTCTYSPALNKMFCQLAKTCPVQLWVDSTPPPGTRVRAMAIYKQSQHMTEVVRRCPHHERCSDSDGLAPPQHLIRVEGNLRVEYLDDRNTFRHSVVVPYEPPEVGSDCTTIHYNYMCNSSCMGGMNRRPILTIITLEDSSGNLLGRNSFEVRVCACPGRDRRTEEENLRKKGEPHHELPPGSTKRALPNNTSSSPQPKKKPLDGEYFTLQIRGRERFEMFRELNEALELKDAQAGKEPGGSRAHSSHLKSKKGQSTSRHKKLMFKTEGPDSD
Method in brief: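 HepG2 cells transiently transfected with multiplexed cis-regulated reporter transcription units read endogenous TF activity. After 24 h compound exposure, reporter mRNA was quantified by RT-PCR, fluorescent labelling, HpaI digestion and capillary electrophoresis; bidirectional fits versus DMSO baseline.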

[14] = BSK_3C_TissueFactor: BioMAP Diversity Plus: 3C Assay for Tissue Factor Biomarker Activity (AID 2282997); settings: BioMAP 3C HUVEC, tissue factor biomarker readout; actives raise or lower the signal
Method in brief: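 Human vascular primary cells (umbilical vein endothelium) received test chemical; Tissue Factor was determined by ELISA at 24 h, and both gain and loss of signal versus DMSO were fitted.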

[15] = BSK_3C_uPAR: BioMAP Diversity Plus: 3C Assay for Urokinase-type plasminogen activator receptor (uPAR) Biomarker Activity (AID 2282998); settings: BioMAP 3C HUVEC, uPAR biomarker ELISA; actives raise or lower the signal
Method in brief: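 Values derive from bidirectional curve fitting relative to DMSO, which served as baseline of activity. uPAR was measured by ELISA in human umbilical vein endothelial primary cultures 24 h after compound addition.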

[16] = target: Glucocorticoid receptor (Homo sapiens) (UniProt P04150); assay: ATG_GR_TRANS: Attagene TRANS-FACTORIAL HepG2 Assay for human Glucocorticoid Receptor (GR) (AID 2282978; active = hit-call score of the fitted dose curve at least 0.9, where 1 is the maximum;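 note: activators score as hits since higher reporter transcript over DMSO is fitted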); settings: HepG2 Attagene TRANS GR reporter, mRNA transcription
Glucocorticoid receptor (Homo sapiens), sequence (P04150 whole entry, looked up, the tested form may be a part): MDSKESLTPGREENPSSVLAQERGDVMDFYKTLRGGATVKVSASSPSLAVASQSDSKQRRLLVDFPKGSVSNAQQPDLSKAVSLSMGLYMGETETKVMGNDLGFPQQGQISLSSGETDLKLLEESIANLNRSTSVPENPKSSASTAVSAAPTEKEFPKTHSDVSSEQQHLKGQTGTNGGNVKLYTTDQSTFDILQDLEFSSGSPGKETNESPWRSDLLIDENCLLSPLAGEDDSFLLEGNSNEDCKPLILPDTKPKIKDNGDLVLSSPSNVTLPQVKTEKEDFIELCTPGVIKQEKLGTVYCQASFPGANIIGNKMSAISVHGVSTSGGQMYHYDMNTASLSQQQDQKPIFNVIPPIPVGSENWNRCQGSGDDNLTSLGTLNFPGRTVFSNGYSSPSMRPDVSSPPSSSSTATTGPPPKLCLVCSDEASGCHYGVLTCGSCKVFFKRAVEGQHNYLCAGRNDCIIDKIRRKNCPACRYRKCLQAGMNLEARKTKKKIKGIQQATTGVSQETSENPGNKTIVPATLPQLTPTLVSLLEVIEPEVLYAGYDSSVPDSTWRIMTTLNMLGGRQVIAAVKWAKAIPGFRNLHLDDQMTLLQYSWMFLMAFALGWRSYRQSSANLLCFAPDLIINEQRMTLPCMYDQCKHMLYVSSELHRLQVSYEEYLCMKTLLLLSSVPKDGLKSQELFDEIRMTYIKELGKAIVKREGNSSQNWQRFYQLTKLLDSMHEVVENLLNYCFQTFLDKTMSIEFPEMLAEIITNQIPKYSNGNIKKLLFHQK
Method in brief: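 Transiently transfected HepG2 cells express chimeric NR-GAL4 proteins acting on GAL4-UAS reporter units. Compounds are applied for 24 h. mRNA induction over DMSO is measured by capillary electrophoresis.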

[17] = target: Hepatocyte nuclear factor 4-alpha (Homo sapiens) (UniProt P41235); assay: ATG_HNF4a_TRANS: Attagene TRANS-FACTORIAL HepG2 Assay for human Hepatocyte Nuclear Factor 4 alpha (HNF4a) (AID 2282982; active = hit-call score of the fitted dose curve at least 0.9, where 1 is the maximum); settings: HepG2 HNF4a transactivation reporter, mRNA readout
Hepatocyte nuclear factor 4-alpha (Homo sapiens), sequence (P41235 whole entry, looked up, the tested form may be a part): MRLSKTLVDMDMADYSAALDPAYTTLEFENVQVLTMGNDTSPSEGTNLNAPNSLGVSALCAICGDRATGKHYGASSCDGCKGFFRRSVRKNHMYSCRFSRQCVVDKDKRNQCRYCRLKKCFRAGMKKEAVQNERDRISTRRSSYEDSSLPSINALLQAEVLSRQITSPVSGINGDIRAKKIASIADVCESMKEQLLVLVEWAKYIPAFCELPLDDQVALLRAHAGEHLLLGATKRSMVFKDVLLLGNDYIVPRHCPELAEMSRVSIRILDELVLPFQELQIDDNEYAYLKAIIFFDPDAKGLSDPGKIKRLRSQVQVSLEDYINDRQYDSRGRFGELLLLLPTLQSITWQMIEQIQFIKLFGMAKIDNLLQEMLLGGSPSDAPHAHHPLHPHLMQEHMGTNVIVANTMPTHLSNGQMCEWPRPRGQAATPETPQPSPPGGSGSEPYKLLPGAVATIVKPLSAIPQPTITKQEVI
Method in brief: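 Gain-of-signal mRNA induction, relative to DMSO vehicle, was read after 24 h compound treatment of HepG2 cells bearing transfected GAL4-UAS reporters. Detection used RT-PCR, 6-FAM primer extension and capillary electrophoresis.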

[18] = target: Oxysterols receptor LXR-alpha (Homo sapiens) (UniProt Q13133); assay: ATG_LXRa_TRANS: Attagene TRANS-FACTORIAL HepG2 Assay for human Liver X Receptor alpha (LXRa) (AID 2282980; active = hit-call score of the fitted dose curve at least 0.9, where 1 is the maximum); settings: HepG2 Attagene TRANS reporter, LXRa transactivation
Oxysterols receptor LXR-alpha (Homo sapiens), sequence (Q13133 whole entry, looked up, the tested form may be a part): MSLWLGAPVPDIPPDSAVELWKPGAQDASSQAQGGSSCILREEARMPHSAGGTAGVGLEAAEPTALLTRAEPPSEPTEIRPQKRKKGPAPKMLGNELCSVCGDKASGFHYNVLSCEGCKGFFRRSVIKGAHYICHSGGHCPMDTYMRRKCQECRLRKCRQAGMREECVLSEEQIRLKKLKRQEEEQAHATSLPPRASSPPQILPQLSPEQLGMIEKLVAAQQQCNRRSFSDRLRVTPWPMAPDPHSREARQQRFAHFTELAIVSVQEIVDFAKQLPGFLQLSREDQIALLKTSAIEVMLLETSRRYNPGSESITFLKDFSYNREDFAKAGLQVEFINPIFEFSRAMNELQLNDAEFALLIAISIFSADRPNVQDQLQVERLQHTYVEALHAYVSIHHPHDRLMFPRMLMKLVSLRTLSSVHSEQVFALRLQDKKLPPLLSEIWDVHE
Method in brief: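 Read-out: reporter transcript levels by RT-PCR plus capillary electrophoresis, fluorescence intensity. Transiently transfected HepG2, exogenous NR-GAL4 chimera, GAL4-UAS reporters; 24 h compound exposure. Activity = increase over DMSO negative control.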

CCC(CC)Nc1c([N+](=O)[O-])cc(C)c(C)c1[N+](=O)[O-]
outcome [1]: inactive | outcome [2]: inactive | outcome [3]: inactive | outcome [4]: inactive | outcome [5]: inactive | outcome [6]: inactive | outcome [7]: inactive | outcome [8]: inactive | outcome [9]: inactive | outcome [10]: inactive | AC50 [11]: 14.4 µM (active) | outcome [12]: inactive | AC50 [13]: 72.9 µM (active) | outcome [14]: inactive | outcome [15]: inactive

O=C(O)c1cc(Oc2ccc(C(F)(F)F)cc2Cl)ccc1[N+](=O)[O-]
outcome [16]: inactive | outcome [2]: inactive | outcome [17]: inactive | outcome [4]: inactive | outcome [6]: inactive | outcome [7]: inactive | outcome [8]: inactive | outcome [9]: inactive | outcome [10]: inactive | outcome [11]: inactive | outcome [12]: inactive | outcome [14]: inactive | AC50 [15]: 29.2 µM (active)

CCCOc1nn(C(=O)NS(=O)(=O)c2ccccc2C(=O)OC)c(=O)n1C
outcome [16]: inactive | outcome [2]: inactive | outcome [17]: inactive | outcome [5]: inactive | outcome [6]: inactive | outcome [7]: inactive | outcome [8]: inactive | outcome [9]: inactive | outcome [10]: inactive | outcome [11]: inactive | outcome [12]: inactive | outcome [13]: inactive | outcome [14]: inactive | AC50 [15]: 0.0593 µM (active)

CCOP(=O)(SC(C)CC)N1CCSC1=O (stereo not drawn)
outcome [2]: inactive | outcome [17]: inactive | outcome [4]: inactive | outcome [6]: inactive | outcome [7]: inactive | outcome [8]: inactive | outcome [9]: inactive | outcome [11]: inactive | outcome [12]: inactive | outcome [14]: inactive | outcome [15]: inactive

CCNc1nc(Cl)nc(NC(C)(C)C#N)n1
outcome [16]: inactive | outcome [18]: inactive | outcome [2]: inactive | outcome [17]: inactive | outcome [4]: inactive | outcome [5]: inactive | outcome [6]: inactive | outcome [7]: inactive | outcome [8]: inactive | outcome [9]: inactive | outcome [11]: inactive | outcome [12]: inactive | outcome [13]: inactive | outcome [14]: inactive | outcome [15]: inactive

CNC(=O)ON=C(C)SC
outcome [16]: inactive | outcome [18]: inactive | outcome [2]: inactive | outcome [17]: inactive | outcome [4]: inactive | outcome [7]: inactive | outcome [8]: inactive | outcome [9]: inactive | outcome [10]: inactive | outcome [11]: inactive | outcome [12]: inactive | outcome [13]: inactive | outcome [14]: inactive | outcome [15]: inactive

CSc1nc(NC(C)C)nc(NC(C)C)n1
outcome [18]: inactive | outcome [2]: inactive | outcome [4]: inactive | outcome [5]: inactive | outcome [7]: inactive | outcome [8]: inactive | outcome [9]: inactive | AC50 [11]: 10 µM (active) | outcome [12]: inactive | outcome [13]: inactive | outcome [14]: inactive | outcome [15]: inactive

CCCCOC(=O)c1ccccc1C(=O)O
outcome [18]: inactive | outcome [2]: inactive | outcome [17]: inactive | outcome [4]: inactive | outcome [7]: inactive | outcome [8]: inactive | outcome [9]: inactive | outcome [10]: inactive | outcome [11]: inactive | outcome [12]: inactive | outcome [13]: inactive | outcome [14]: inactive | outcome [15]: inactive

CCOP(=O)(OCC)Oc1cc(C)nc(C(C)C)n1
outcome [3]: inactive | outcome [4]: inactive | outcome [5]: inactive | outcome [7]: inactive | outcome [8]: inactive | outcome [9]: inactive | outcome [11]: inactive | outcome [12]: inactive | outcome [13]: inactive | outcome [14]: inactive | outcome [15]: inactive
